GPR32 ag: qHTS for Agonists of Human Resolvin D1 Receptor DRV1. AID 1346428, 2018. CHO-K1 GPR32 beta-arrestin PathHunter luminescence, 90 min; zero percent set by DMSO-only wells. Probable G-protein coupled receptor 32 (Homo sapiens), O75388. 2.5% of 48,000 active. activation, % at 76.9 µM;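 active = activation of at least 60% and not above a set upper limit, about 1 call in 100 departs from these limits; inconclusive = activation of 40% to 60%, or above that upper limit; inactive = activation under 40%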
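Luminescent readout of beta-Gal complementation quantifies ligand-induced beta-arrestin association with GPR32 in CHO-K1 cells; 90 min compound incubation at 37 °C, detection 1 h at room temperature.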
FH mod: Identification of activators of human fumarate hydratase by quantitative high-throughput screening. Fumarate hydratase, mitochondrial (Homo sapiens), P07954. FH coupled MDH/diaphorase resazurin fluorescence, 15 min. Potency, µM (titrated, usually from 79.9 µM), usual class: inhibitors. 0.22% of 54,000 active; also: the screen sought activators but most active calls are inhibition curves; nearly all actives have a fitted effect of over 45% in size
NTMT1 inh: Primary qHTS for Inhibitors of N-terminal methyltransferase 1 (NTMT1): MTaseGlo Assay; NTMT1 MTase-Glo SAH luminescence, purified enzyme; N-terminal Xaa-Pro-Lys N-methyltransferase 1 (Homo sapiens), Q9BV86; Potency, µM (top dose mostly 114 µM), actives largely listed as inhibitors; 2.5% of 59,000 active; AID 1645870, 2021; also: nearly all actives have a fitted effect of over 65% in size
OvCa metastasis: Primary qHTS assay for Inhibitors of ovarian cancer metastasis using an organotypic tumor microenvironment (TME) model. SKOV3ip1-GFP adhesion/invasion on 3D omental model, fluorescence. Potency, µM (highest dose often 45.8 µM), most hits filed as inhibitors. 0.1% of 46,000 active; also: nearly all actives have a fitted effect of over 65% in size
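Adhesion/invasion was scored as fixed GFP-labeled SKOV3ip1 cell counts (488/509 nm), normalized to DMSO and tomatine controls. Cancer cells in serum-free medium, with four compound doses (0.36-46 umol/L), sat 2 hr at RT then 16 hr at 37 C on a 48 hr fibroblast/mesothelial/ECM culture.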
Sfp qHTS opt: qHTS Assay for Inhibitos of Bacillus subtilis Sfp phosphopantetheinyl transferase (PPTase): Chemistry Optimization Followup. 78% of 230 active. purified Sfp PPTase enzyme activity, qHTS. Potency, µM (titrated, usually from 114 µM), actives largely listed as inhibitors. shares compounds with NTMT1 inh
HM489 growth: qHTS for Inhibitos of Bacillus subtilis Sfp phosphopantetheinyl transferase (PPTase): Chemistry Optimization Followup in B. Subtilis HM489. Potency, µM (highest dose often 114 µM), hits mostly inhibitors. shares compounds with NTMT1 inh. B. subtilis HM489 (acpS-) growth, BacTiter-Glo, 5 h. 50% of 220 active
Sfp PPTase gel: Gel-Based Assay for Inhibitos of Bacillus subtilis Sfp phosphopantetheinyl transferase (PPTase): Chemistry Optimization Followup; shares compounds with NTMT1 inh; purified Sfp PPTase, gel-based product detection; Potency, µM (highest dose often 250 µM), usual class: inhibitors; 54% of 220 active; AID 540355, 2011
Sfp inh gel: qHTS Assay for Inhibitors of Bacillus subtilis Sfp phosphopantetheinyl transferase (PPTase): Gel Based Assay. purified Sfp PPTase, gel-based product detection. 90% of 45 active. Potency, µM (doses to about 250 µM), actives largely listed as inhibitors. AID 602362, 2012. shares compounds with NTMT1 inh
Sfp inh SAR2: qHTS Assay for Inhibitors of Bacillus subtilis Sfp phosphopantetheinyl transferase (PPTase): SAR Round 2. shares compounds with NTMT1 inh. purified Sfp enzyme, PPTase activity, qHTS. Potency, µM (series often up to 57.1 µM), actives largely listed as inhibitors. 87% of 230 active
hGST ctr: qHTS Assay for Inhibitors of Bacillus subtilis Sfp phosphopantetheinyl transferase (PPTase): SAR in hGST A1-1. shares compounds with NTMT1 inh. hGST A1-1 enzyme activity counter-screen, qHTS. Potency, µM (titrated, usually from 114 µM), actives largely listed as inhibitors. 55 tested, under 10 active
HSD17B4 inh: Extended Characterization of HPGD Inhibitors: Counterscreen Against HSD17b4; purified HSD17B4, estradiol/NAD+, NADH fluorescence; Potency, µM (doses to about 57.1 µM), most hits filed as inhibitors; shares compounds with NTMT1 inh; 10% of 230 active
Target sequence (P51659 whole entry, looked up): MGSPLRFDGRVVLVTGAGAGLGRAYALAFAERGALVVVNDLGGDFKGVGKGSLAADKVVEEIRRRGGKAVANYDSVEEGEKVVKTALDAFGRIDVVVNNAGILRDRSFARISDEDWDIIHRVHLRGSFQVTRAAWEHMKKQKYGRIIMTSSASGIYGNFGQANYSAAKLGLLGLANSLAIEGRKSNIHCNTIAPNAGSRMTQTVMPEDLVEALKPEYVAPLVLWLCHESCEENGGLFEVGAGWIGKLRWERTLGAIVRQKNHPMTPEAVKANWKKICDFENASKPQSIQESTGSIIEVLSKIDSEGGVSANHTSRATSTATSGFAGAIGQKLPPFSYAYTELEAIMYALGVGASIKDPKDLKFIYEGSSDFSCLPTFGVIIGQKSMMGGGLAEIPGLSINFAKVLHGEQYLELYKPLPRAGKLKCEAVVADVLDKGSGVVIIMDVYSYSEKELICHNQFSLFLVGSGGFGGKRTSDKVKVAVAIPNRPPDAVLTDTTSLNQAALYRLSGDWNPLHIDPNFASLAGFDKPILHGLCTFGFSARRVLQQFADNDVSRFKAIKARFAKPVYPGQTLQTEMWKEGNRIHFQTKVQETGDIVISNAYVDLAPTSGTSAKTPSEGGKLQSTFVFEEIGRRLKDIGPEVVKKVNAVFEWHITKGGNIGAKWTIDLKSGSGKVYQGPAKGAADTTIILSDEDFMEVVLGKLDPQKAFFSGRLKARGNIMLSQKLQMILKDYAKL
ALDH1A1 inh: Extended Characterization of HPGD Inhibitors: Counterscreen Against ALDH1A1; shares compounds with NTMT1 inh; recombinant ALDH1A1, NADH fluorescence, propionaldehyde/NAD+; Potency, µM (doses to about 57.1 µM), actives largely listed as inhibitors; 93% of 230 active; AID 743195, 2013
Numbers stand for hits; . = inactive; ? = inconclusive; / = not tested or not shown; ! = a repeat was not active. Sampled rows, rich in hits. Any-hit rate of the full collection: about 3.8%. Unless noted, calls follow the shape of the dose curve; as a rule, active = well fitted curve in the direction sought with a large enough effect; inconclusive = small, poorly fitted or top-dose-only effect, or another doubt; inactive = no such curve, though single readings can be large; an effect the other way counts as inactive or inconclusive.

SMILES	GPR32 ag	FH mod	NTMT1 inh	OvCa metastasis	Sfp qHTS opt	HM489 growth	Sfp PPTase gel	Sfp inh SAR2	HSD17B4 inh	ALDH1A1 inh	others
CCN(CC)CCCn1c(-c2ccccc2)nc2c(NCc3ccccc3)nc(C)nc21	/	/	.	/	/	/	/	/	/	/
COc1ccc(NC(=O)c2oc3ccc(S(=O)(=O)N(C)C4CCCCC4)cc3c2C)cc1	.	.	.	.	/	/	/	/	/	/
CCCOc1ccc(S(=O)(=O)N2CCN(CCO)CC2)cc1-c1nc2c(CCC)cn(CC)c2c(=O)[nH]1	/	.	.	/	/	/	/	/	/	/
CCN(C(=O)Cn1nnc2sc(-c3ccccc3)cc2c1=O)c1cccc(C)c1	.	.	.	.	/	/	/	/	/	/
Cc1cc(C)nc(NC(=S)N2CCN(c3ccc(Cl)cc3Cl)CC2)c1	/	/	/	/	1.18µM	8.35µM	3.16µM	1.02µM	.	17.1µM	Sfp inh gel=3.8µM;hGST ctr=2.35µM
Cc1cc(C)nc(NC(=S)N2CCN(S(=O)(=O)c3cccc(C(F)(F)F)c3)CC2)c1	/	/	?	/	2.4µM	?	.	0.81µM	.	22µM
FC(F)(F)c1cccc(N2CCN(C(=S)Nc3cnccn3)CC2)c1	/	/	/	/	?	.	158µM	?	30µM	24µM
Cc1ccc(C)c(N2CCN(C(=O)NCc3noc4ccccc34)CC2)c1	.	.	.	.	/	/	/	/	/	/
FC(F)(F)c1cccc(N2CCN(C(=S)Nc3ccccn3)CC2)c1	/	/	/	/	2.4µM	37µM	25µM	0.91µM	.	7.6µM
Cc1ccnc(NC(=S)N2CCC(Nc3cccc(C(F)(F)F)c3)CC2)c1	/	/	.	/	1.9µM	12µM	0.4µM	1µM	.	4.8µM
Cc1cc(C)nc(NC(=S)N2CCN(c3noc4ccccc34)CC2)c1	/	/	?	/	3.32µM	?	.	2.89µM	.	17.1µM
Cc1cccc(NS(=O)(=O)c2ccc3[nH]c(=O)[nH]c3c2)c1C	.	.	.	.	/	/	/	/	/	/
COc1cc(/C=C/c2nc(C#N)c(N3CCC(C)CC3)o2)cc(OC)c1OC	.	.	?	.	/	/	/	/	/	/
CCc1ccc(CNC(=O)C2CCCN(c3nnc(C)c4c(C)n(-c5ccc(OC)cc5)nc34)C2)cc1 (stereo not drawn)	.	.	?	?	/	/	/	/	/	/
Cc1cc(C)nc(NC(=S)N2CCN(c3cc(C(F)(F)F)cc(C(F)(F)F)c3)CC2)c1	/	/	/	/	3.3µM	.	?	0.51µM	.	22µM
CC(=O)Nc1sc2c(c1-c1ccccc1)CCNC2	/	/	.	/	/	/	/	/	/	/
Cc1ccnc(NC(=S)N2CCN(c3ccc(N)cc3)CC2)c1	/	/	?	/	?	?	.	10µM	?	9.6µM
Cc1cc(C)nc(NC(=S)N2CCN(c3ncccc3Cl)CC2)c1	/	/	?	/	3.73µM	.	?	2.04µM	.	19.2µM
Cc1cc(C)nc(NC(=S)N2CCN(C3=Nc4ccccc4Oc4ccccc43)CC2)c1	/	/	50.1µM	/	3.32µM	?	?	5.13µM	.	24.1µM
CCCCCn1c(=O)[nH]c2cc(C(=O)N3CCN(c4cccc(OC)c4)CC3)ccc2c1=O	.	.	?	.	/	/	/	/	/	/
Cc1cc(C)nc(NC(=S)N2CCN(c3ccccn3)CC2)c1	/	/	?	/	3.73µM!	?	31.6µM!	16.2µM	.	27.1µM
COc1ccc(N2CCN(C(=S)Nc3cc(C)ccn3)CC2)cc1	/	/	50µM	/	12µM	33µM	.	10µM	.	6.8µM
Cc1ccnc(NC(=S)N[C@H]2CCN(c3cccc(C(F)(F)F)c3)C2)c1	/	/	.	/	.	?	?	?	.	22µM
CN(C)CC1CCN(C2CCN(C(=O)c3cccc(-c4cc(O)c5ncccc5c4)c3)CC2)CC1	/	/	.	/	/	/	/	/	/	/

Compound activity from PubChem BioAssay.
